Values joined by “and” are separate entries in the source; they are usually repeats but may differ in a detail not shown here. Equal entries are not always repeated. Records with an inconclusive call do not appear. More than one record can exist for a structure, and the calls need not agree. Active and inactive are the calls of the source. The calls were made as follows, unless noted: active = hit-call score of the fitted dose curve at least 0.9, where 1 is the maximum; inactive = score below 0.9.
Assays:
[1] = molecular target: human Retinoid X Receptor beta (RXRb), RXRB (gene 6257) (UniProt P28702); experiment: ATG_RXRb_TRANS: Attagene TRANS-FACTORIAL HepG2 Assay for human Retinoid X Receptor beta (RXRb) (AID 2283013; active = hit-call score of the fitted dose curve at least 0.9, where 1 is the maximum)
Chain of human Retinoid X Receptor beta (RXRb), RXRB (gene 6257) (P28702 whole entry, looked up, the tested form may be a part): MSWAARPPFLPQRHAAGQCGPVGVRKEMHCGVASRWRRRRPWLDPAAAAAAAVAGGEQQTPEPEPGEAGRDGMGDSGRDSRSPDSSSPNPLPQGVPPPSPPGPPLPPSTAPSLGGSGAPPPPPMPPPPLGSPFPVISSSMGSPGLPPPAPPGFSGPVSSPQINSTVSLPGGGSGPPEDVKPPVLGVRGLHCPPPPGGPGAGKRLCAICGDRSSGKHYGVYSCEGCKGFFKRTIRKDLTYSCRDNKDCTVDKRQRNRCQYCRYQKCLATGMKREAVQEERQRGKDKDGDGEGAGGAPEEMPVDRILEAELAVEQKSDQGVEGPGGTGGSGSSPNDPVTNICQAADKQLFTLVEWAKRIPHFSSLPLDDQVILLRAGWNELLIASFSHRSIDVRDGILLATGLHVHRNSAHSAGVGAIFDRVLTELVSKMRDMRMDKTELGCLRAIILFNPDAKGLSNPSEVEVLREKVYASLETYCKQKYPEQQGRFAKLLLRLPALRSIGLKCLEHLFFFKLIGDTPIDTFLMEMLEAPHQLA
In short: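 Transfect HepG2 with GAL4-UAS multi-reporter constructs (chimeric NR-Gal4, TRANS format); dose compound 24 h; isolate RNA, RT-PCR, FAM primer extension, HpaI digest; quantify by capillary electrophoresis; positive direction vs DMSO.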

[2] = molecular target: human Thyroid Receptor alpha (THRa1), THRA (gene 7067) (UniProt P10827); experiment: ATG_THRa1_TRANS: Attagene TRANS-FACTORIAL HepG2 Assay for human Thyroid Receptor alpha (THRa1) (AID 2283014; active = hit-call score of the fitted dose curve at least 0.9, where 1 is the maximum)
Chain of human Thyroid Receptor alpha (THRa1), THRA (gene 7067) (P10827 whole entry, looked up, the tested form may be a part): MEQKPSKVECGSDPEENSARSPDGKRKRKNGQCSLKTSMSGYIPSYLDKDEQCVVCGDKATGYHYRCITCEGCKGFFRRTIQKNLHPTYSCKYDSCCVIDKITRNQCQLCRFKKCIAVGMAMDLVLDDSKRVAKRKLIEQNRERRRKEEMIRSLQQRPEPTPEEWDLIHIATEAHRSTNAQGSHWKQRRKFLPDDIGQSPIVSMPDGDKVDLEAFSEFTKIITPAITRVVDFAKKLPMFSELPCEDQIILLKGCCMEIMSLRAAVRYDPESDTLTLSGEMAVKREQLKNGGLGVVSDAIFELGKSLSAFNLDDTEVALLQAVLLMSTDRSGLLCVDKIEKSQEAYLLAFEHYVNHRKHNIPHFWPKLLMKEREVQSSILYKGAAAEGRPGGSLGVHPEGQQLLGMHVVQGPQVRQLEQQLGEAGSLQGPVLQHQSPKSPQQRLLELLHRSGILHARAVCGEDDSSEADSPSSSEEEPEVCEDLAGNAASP
In short: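 Transient HepG2 transfection, NR-Gal4 chimera driving GAL4-UAS reporters; 24 h compound exposure; total RNA, oligo(dT) RT, PCR, fluorescent primer extension, capillary electrophoresis. Upward direction vs DMSO control.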

[3] = read-out: E-selectin (Homo sapiens) (UniProt P16581); experiment: BSK_3C_Eselectin: BioMAP Diversity Plus: 3C Assay for Eselectin Biomarker Activity (AID 2283015); settings: primary human endothelial cells (HUVEC); actives raise or lower the signal
In short: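 HUVEC, 3C stimulation; compound exposure 24 h; E-selectin by ELISA; gain- or loss-of-signal fitted bidirectionally vs DMSO baseline.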

[4] = read-out: Interleukin-1 alpha (IL1a), IL1A (gene 3552); experiment: BSK_BE3C_IL1a: BioMAP Diversity Plus: BE3C Assay for Interleukin-1 alpha (IL1a) Biomarker Activity (AID 2283016); settings: primary human bronchial epithelial cells; actives raise or lower the signal
In short: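 BE3C primary human bronchial epithelium; cpd 24 h; IL-1a by ELISA; bidirectional fit vs DMSO; parallel SRB (0.1% SRB, 10% TCA fix, 560 nm) for cytotoxicity.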

[5] = read-out: Monocyte Chemoattractant Protein-1 (MCP1), CCL2 (gene 6347); experiment: BSK_3C_MCP1: BioMAP Diversity Plus: 3C Assay for Monocyte Chemoattractant Protein-1 (MCP1) Biomarker Activity (AID 2283017); settings: primary human endothelial cells (HUVEC); actives raise or lower the signal
In short: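 HUVEC, 3C system; 24 h chemical exposure; MCP-1 by ELISA; bidirectional curve fit vs DMSO baseline.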

[6] = read-out: Monocyte Chemoattractant Protein-1 (MCP1), CCL2 (gene 6347); experiment: BSK_4H_MCP1: BioMAP Diversity Plus: 4H Assay for Monocyte Chemoattractant Protein-1 (MCP1) Biomarker Activity (AID 2283018); settings: primary human endothelial cells (HUVEC); actives raise or lower the signal
In short: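 ELISA read-out of MCP-1 from human vascular endothelial primary cells taken at 24 hours after compound exposure. Activity was fitted in both directions relative to DMSO, which served as negative control.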

[7] = read-out: Human Leukocyte Antigen - DR isotype (HLADR), HLA-DRA (gene 3122); experiment: BSK_3C_HLADR: BioMAP Diversity Plus: 3C Assay for Human Leukocyte Antigen - DR isotype (HLADR) Biomarker Activity (AID 2283019); settings: primary human endothelial cells (HUVEC); actives raise or lower the signal
In short: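 HUVEC, 3C stimulation, 24 h post-dose; HLA-DR by ELISA; bidirectional curve fit vs DMSO baseline; gain or loss of signal scored.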

[8] = read-out: Monokine induced gamma interferon (MIG), CXCL9 (gene 4283); experiment: BSK_3C_MIG: BioMAP Diversity Plus: 3C Assay for Monokine induced gamma interferon (MIG) Biomarker Activity (AID 2283021); settings: primary human endothelial cells (HUVEC); actives raise or lower the signal;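 as to AC50: MIG protein level measured by immunoassay in the treated endothelial cultures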
In short: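 Read-out is ELISA detection of MIG on human umbilical vein endothelial cells, taken 24 h after dosing. Gain or loss of signal was scored relative to DMSO controls using bidirectional curve fitting.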

[9] = read-out: Interleukin-8 (IL8), CXCL8 (gene 3576); experiment: BSK_3C_IL8: BioMAP Diversity Plus: 3C Assay for Interleukin-8 (IL8) Biomarker Activity (AID 2283020); settings: primary human endothelial cells (HUVEC); actives raise or lower the signal
In short: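 ELISA read-out of IL-8 from human umbilical vein endothelium, measured 24 h after chemical dosing. Activity is expressed relative to DMSO negative control, with both increases and decreases fitted.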

[10] = molecular target: human Vitamin D Receptor (VDR), VDR (gene 7421) (UniProt P11473); experiment: ATG_VDR_TRANS: Attagene TRANS-FACTORIAL HepG2 Assay for human Vitamin D Receptor (VDR) (AID 2283022; active = hit-call score of the fitted dose curve at least 0.9, where 1 is the maximum)
Chain of human Vitamin D Receptor (VDR), VDR (gene 7421) (P11473 whole entry, looked up, the tested form may be a part): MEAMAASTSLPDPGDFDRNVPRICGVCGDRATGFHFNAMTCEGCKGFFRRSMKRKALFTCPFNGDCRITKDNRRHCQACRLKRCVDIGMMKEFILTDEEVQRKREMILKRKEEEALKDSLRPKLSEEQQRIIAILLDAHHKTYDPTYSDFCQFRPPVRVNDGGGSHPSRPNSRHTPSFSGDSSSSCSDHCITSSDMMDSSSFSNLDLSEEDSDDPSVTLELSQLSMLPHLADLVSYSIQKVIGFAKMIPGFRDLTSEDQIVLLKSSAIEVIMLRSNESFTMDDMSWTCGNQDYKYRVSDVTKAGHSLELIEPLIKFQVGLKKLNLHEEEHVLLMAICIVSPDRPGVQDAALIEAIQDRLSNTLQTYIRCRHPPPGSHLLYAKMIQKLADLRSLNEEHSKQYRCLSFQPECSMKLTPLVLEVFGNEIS
In short: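 RT-PCR/capillary electrophoresis read-out of reporter mRNA induction in transiently transfected HepG2; 24 h dosing; chimeric NR-Gal4 (TRANS format); gain-of-signal fit against DMSO baseline.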

Measured: AC50

Chain of E-selectin (Homo sapiens) (P16581 whole entry, looked up): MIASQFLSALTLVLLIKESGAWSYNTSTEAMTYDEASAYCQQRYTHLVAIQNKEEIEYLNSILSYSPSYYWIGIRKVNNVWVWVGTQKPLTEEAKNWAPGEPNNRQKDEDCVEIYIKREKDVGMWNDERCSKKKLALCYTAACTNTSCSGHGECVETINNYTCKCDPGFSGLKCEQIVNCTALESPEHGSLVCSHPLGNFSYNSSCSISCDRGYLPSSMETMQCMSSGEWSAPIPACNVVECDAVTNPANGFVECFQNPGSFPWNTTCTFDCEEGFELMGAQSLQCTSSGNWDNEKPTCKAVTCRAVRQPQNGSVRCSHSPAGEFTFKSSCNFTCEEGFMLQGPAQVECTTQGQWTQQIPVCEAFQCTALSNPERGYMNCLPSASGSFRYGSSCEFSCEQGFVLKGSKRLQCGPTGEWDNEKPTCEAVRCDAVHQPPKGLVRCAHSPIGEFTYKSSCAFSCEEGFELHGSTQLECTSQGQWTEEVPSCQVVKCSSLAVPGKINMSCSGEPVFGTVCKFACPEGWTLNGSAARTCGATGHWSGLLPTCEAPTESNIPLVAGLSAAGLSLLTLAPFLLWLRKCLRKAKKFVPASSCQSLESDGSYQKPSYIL

O=C(CCCN1CCC(O)(c2ccc(Cl)cc2)CC1)c1ccc(F)cc1
inactive: [1] | [2] | [3] | [4] | [5] | [6] | [7] | [8]

CC1=NN(c2ccccc2)C(=O)C1
inactive: [1] | [2] | [3] | [4] | [5] | [6] | [7] | [8]

C/C=C/C(=O)C1=C(C)CCCC1(C)C
inactive: [1] | [2]

CCOC(=O)CN[C@@H](C(=O)N1CC[C@H]1C(=O)NCc1ccc(/C(N)=N/O)cc1)C1CCCCC1
active: [1] 1.42 µM
inactive: [2] | [3] | [4] | [5] | [6] | [7] | [9] | [8] | [10]

O=C(F)C(F)(F)C(F)(F)C(F)(F)C(F)F
inactive: [1]

CS(=O)(=O)c1ccc([C@@H](CC2CCCC2)C(=O)Nc2cnccn2)cc1Cl
inactive: [1] | [2] | [3] | [4] | [5] | [6] | [7] | [9] | [8]

COCC1CCC(CO)CC1 (stereo unspecified)
inactive: [1]

O=C(NCc1ncc(C(F)(F)F)cc1Cl)c1c(Cl)cccc1Cl
inactive: [1] | [2] | [3] | [4] | [5] | [6] | [7] | [9] | [8] | [10]

CCC(=O)O
inactive: [1]

FC(F)(F)N1C(F)(F)C(F)(F)OC(F)(F)C1(F)F
inactive: [1] | [2]

Nc1ccn([C@@H]2O[C@H](CO)[C@@H](O)C2O)c(=O)n1 (stereo partly specified)
inactive: [1]

c1cc[nH]c1
inactive: [1]

COc1cccc(O)c1
inactive: [1] | [2] | [3] | [4] | [5] | [6] | [7] | [8]

C=COC(=O)C(C)(C)CCCCCC
active: [1] 62 µM | [3] 32.7 µM | [4] 34.9 µM | [5] 31.3 µM | [6] 20 µM | [7] 33.6 µM | [8] 33.9 µM
inactive: [2]

CCCCCCOC(=O)c1ccc(O)cc1
active: [1] 33.4 µM
inactive: [2] | [10]

O=C(O)CCC(F)(F)C(F)(F)C(F)(F)C(F)(F)C(F)(F)C(F)(F)F
inactive: [2] | [3] | [4] | [5] | [6] | [7] | [8] | [10]
active: [1] 51.1 µM

C=CC(=O)OCCC(F)(F)C(F)(F)C(F)(F)C(F)(F)C(F)(F)C(F)(F)C(F)(F)C(F)(F)F
inactive: [1] | [2] | [3] | [4] | [5] | [6] | [7] | [8]

Cc1ccccc1OCC(=O)O
inactive: [1]

CCCCCCCCCCCC
active: [3] 20 µM | [4] 9.52 µM and 8.11 µM
inactive: [1] | [2] | [3] | [5] | [6] | [7] | [8]

O=C1C=CC(=O)N1c1cccc(N2C(=O)C=CC2=O)c1
inactive: [1] | [2]

CCCCCc1ccc(O)cc1
inactive: [2]
active: [1] 33.4 µM | [3] 13.5 µM | [4] 23.8 µM | [5] 20 µM | [6] 9.34 µM | [7] 11.6 µM | [8] 34.6 µM

CC(C)C=O
active: [1] 100 µM
inactive: [2]

CC(C)(C)c1ccc(O)c(O)c1
inactive: [1] | [2] | [5] | [8] | [10]
active: [1] 38.8 µM and 44.5 µM and 27.8 µM | [2] 34.1 µM | [3] 3.97 µM | [4] 20 µM | [6] 5.58 µM | [7] 5.3 µM

Cc1ccc(N=Nc2c(O)ccc3ccccc23)c(C)c1
inactive: [1] | [2] | [3] | [4] | [5] | [6] | [8]
active: [7] 14.8 µM

FC(F)(F)C(F)(F)C(F)(F)Br
inactive: [1] | [2]

CC1=CC(=O)c2ccccc2C1=O
inactive: [1] | [2]

CCCCCCCCCCCC(=O)O
inactive: [1] | [2]

C[C@]12CC[C@@H]3c4ccc(O)cc4CC[C@H]3[C@@H]1CC[C@@H]2OC(=O)CCC1CCCC1
active: [1] 169 µM

COc1cc([N+](=O)[O-])ccc1N
inactive: [1] | [2] | [10]

O=C(CC(=O)C(F)(F)C(F)(F)C(F)(F)F)c1cccs1
active: [3] 51.4 µM and 52.5 µM | [4] 29.5 µM and 28.9 µM | [5] 40 µM and 41.2 µM | [6] 23.5 µM and 29.1 µM | [7] 24.1 µM and 24.6 µM | [9] 15.8 µM and 17.3 µM | [8] 51.9 µM and 52.2 µM
inactive: [1] | [2] | [10]

Cc1[nH]nc2c1N=C(c1ccccc1Cl)c1cc([N+](=O)[O-])ccc1N2
active: [3] 3.2 µM | [4] 7.77 µM | [6] 10.4 µM | [7] 3.12 µM
inactive: [1] | [2] | [5] | [8] | [10]

CCc1ccccc1O
inactive: [1] | [2]

c1cnc2c(c1)ccc1cccnc12
inactive: [1] | [2] | [10]
active: [2] 26.6 µM

— PubChem BioAssay (EPA / NIEHS)
